Results reported in PubChem BioAssay.
Active and inactive are the calls of the source. Unless noted, the rule behind the calls is not given here.

Columns and labels:
[1] = compounds binding Alexa647 anti-His antibody – biochemical, small-molecule microarray, 635 nm fluorescence, artefact control for SMM control protein annotation, primary screen (AID 1128); settings: higher = more signal;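 note: score merges feature fluorescence with signal-to-noise for each printed compound spot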
[2] = tested on: Human papillomavirus type 1a E7 protein (residues 1-88); assay: HPV1a E7 small-molecule binders, primary screen, biochemical, small-molecule microarray, residues 1-88, 635 nm (AID 1129); settings: small-molecule microarray binding, fluorescence 635 nm; higher = more signal
[3] = biological target: Focal adhesion kinase 1 (Homo sapiens) (UniProt Q05397); assay: PTK2 protein binding on printed compound slides – biochemical, small-molecule microarray, 635/667 nm fluorescence, BSA, DTT, primary screen (AID 1130); settings: 635 nm fluorescence, higher = more signal;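 note: composite of spot emission at 667 nm and signal to noise over triplicate slides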
Sequence of Focal adhesion kinase 1 (Homo sapiens) (Q05397 whole entry, looked up): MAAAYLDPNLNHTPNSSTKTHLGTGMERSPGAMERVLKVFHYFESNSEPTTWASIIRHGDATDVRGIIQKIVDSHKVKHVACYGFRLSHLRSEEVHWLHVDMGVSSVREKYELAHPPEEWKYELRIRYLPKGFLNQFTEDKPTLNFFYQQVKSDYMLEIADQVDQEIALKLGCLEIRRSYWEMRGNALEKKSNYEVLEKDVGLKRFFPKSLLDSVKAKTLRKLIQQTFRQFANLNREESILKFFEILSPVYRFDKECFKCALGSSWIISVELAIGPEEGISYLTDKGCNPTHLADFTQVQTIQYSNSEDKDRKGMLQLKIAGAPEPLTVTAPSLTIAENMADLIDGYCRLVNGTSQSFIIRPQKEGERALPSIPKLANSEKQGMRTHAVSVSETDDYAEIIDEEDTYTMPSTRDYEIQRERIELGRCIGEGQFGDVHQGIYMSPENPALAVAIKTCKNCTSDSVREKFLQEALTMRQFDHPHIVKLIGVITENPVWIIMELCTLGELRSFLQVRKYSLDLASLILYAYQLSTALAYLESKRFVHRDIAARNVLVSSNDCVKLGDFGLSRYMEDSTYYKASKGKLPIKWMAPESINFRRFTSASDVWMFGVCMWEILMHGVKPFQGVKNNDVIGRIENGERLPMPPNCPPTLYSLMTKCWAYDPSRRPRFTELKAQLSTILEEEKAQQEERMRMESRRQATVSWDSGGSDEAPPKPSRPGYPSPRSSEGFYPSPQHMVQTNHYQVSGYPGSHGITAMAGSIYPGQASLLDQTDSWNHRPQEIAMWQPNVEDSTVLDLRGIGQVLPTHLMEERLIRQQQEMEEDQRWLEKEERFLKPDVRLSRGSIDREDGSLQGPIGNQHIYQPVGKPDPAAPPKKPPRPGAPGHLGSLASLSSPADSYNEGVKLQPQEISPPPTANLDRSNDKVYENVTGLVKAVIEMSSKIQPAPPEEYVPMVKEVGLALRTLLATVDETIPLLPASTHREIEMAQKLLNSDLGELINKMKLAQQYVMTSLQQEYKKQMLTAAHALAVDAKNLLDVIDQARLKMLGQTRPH

[4] = tested on: Fibrinogen (Alexa647-labelled); assay: Alexa647-fibrinogen binding to printed small molecules – biochemical, small-molecule microarray, 635/667 nm fluorescence, artefact control for SMM control-protein annotation, profiling panel (AID 1131); settings: fibrinogen-A647 binding fluorescence, higher = more signal;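 note: z-score merges 667 nm fluorescence with per-spot signal-to-noise over triplicate slides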
[5] = biological target: Follistatin (Homo sapiens) (UniProt P19883); assay: FST protein binding to printed compounds – biochemical, small-molecule microarray, 635/667 nm fluorescence, primary screen (AID 1132); settings: 635 nm fluorescence, higher = more signal
Sequence of Follistatin (Homo sapiens) (P19883 whole entry, looked up): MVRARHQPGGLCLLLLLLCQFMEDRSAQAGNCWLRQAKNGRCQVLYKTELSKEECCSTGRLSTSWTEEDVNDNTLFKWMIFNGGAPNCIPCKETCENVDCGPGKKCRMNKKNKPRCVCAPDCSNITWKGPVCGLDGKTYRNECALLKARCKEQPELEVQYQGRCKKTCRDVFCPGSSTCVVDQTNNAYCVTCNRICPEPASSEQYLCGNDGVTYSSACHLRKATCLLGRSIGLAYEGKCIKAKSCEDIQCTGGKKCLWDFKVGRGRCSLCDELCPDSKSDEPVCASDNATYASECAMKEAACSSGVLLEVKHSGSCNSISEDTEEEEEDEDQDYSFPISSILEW

[6] = biological target: Fibroblast growth factor 2 (Homo sapiens) (UniProt P09038); assay: basic fibroblast growth factor binding to printed compounds – biochemical, small-molecule microarray, 635/667 nm fluorescence, primary screen (AID 1133); settings: FGF2, fluorescence 635/667, higher = more signal
Sequence of Fibroblast growth factor 2 (Homo sapiens) (P09038 whole entry, looked up): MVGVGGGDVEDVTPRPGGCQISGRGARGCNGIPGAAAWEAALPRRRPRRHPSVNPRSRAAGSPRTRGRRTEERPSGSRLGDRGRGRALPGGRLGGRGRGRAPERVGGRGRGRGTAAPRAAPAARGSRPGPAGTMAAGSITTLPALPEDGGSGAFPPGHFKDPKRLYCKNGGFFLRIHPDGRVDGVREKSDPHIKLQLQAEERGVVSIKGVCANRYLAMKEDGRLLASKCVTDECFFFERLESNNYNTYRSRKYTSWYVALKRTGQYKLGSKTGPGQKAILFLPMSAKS

[7] = JC-1 mitochondrial potential readout, lung cancer cells – cell-based, A549, JC-1 fluorescence, basal, 24 h, 100 nL, profiling panel (AID 1138); settings: higher = more signal;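 note: A549 lung adenocarcinoma cells under basal conditions with no added stimulus; test concentration not given here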
[8] = tested on: Lefty1; assay: Lefty1 protein binding to printed compounds – biochemical, small-molecule microarray, 635/667 nm fluorescence, primary screen (AID 1139); settings: fluorescence 635/667, higher = more signal
[9] = tested on: wheat germ agglutinin (Triticum aestivum), Alexa647-labelled; assay: Alexa647-WGA lectin binding to printed small molecules – biochemical, small-molecule microarray, 635/667 nm fluorescence, artefact control for SMM control-protein annotation, profiling panel (AID 1140); settings: WGA-A647 binding, 635 nm fluorescence, higher = more signal;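 note: score merges 667 nm feature emission with signal to noise over triplicate slides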
[10] = biological target: Luciferin 4-monooxygenase (Photinus pyralis) (UniProt P08659); assay: inhibition of purified Photinus pyralis luciferase – biochemical, luminescence, purified enzyme, 2006 set, primary screen (AID 1141); settings: purified firefly luciferase, SteadyGlo luminescence, 30 min; higher = more signal, called active from +8 up or from −8 down;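 note: cell-free assay with purified firefly luciferase at 100 ng per well in PBS; test concentration not given here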
Sequence of Luciferin 4-monooxygenase (Photinus pyralis) (P08659 whole entry, looked up): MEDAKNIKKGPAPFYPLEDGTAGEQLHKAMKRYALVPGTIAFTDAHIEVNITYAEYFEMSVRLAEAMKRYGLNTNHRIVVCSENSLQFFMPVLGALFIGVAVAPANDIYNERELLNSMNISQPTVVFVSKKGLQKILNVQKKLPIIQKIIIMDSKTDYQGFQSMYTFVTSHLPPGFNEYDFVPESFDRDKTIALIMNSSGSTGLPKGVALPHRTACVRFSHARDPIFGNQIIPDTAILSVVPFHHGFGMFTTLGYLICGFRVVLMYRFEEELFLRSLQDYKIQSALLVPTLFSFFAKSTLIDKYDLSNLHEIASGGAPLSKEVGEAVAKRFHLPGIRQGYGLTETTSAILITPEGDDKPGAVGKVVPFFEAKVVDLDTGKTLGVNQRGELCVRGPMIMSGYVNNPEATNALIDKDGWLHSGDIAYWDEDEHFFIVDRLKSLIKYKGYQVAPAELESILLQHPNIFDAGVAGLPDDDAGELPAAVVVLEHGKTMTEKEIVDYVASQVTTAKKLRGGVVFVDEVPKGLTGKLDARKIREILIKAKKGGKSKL

[11] = tested on: Wnt5a (protein binding on small-molecule microarray); assay: small molecules binding Wnt5a protein – biophysical, small-molecule microarray, 635/667 nm fluorescence, primary screen (AID 1142); settings: 635 nm fluorescence, higher = more signal;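 note: fluorescence read at 667 nm with signal to noise per printed feature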
[12] = ATP-based viability of Huh7 replicon cells – cell-based, CellTiter-Glo luminescence, basal, 48 h, cytotoxicity control for HCV replication inhibitor project, primary screen (AID 1143); settings: higher = more signal, called active from +8 up or from −8 down;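 note: Huh7 hepatoma cells carrying a hepatitis C replication reporter with no stimulus; test concentration not given here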
[13] = Pseudomonas biofilm growth suppression – PAO1 strain, BacTiter-Glo luminescence, LB-PBS, primary screen (AID 1144); settings: P. aeruginosa PAO1 biofilm, 12 h, higher = more signal
[14] = basal CRE-LacZ reporter activity in PC12 – cell-based, unstimulated, primary screen (AID 1145); settings: no forskolin, luminescence, 4.5 h, higher = more signal, called active from +8 up or from −8 down
[15] = forskolin-driven CRE-LacZ activity in PC12 – cell-based, CRE-LacZ reporter, forskolin-stimulated, primary screen (AID 1146); settings: luminescence, 4.5 h, higher = more signal, called active from +8 up or from −8 down;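 note: PC12 cells with 6xCRE LacZ reporter stimulated by forskolin 10 µM; beta-galactosidase reporter signal reflecting CREB driven transcription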
[16] = biological target: Streptavidin (Streptomyces avidinii) (UniProt P22629); assay: compounds binding control protein streptavidin – biophysical, small-molecule microarray, 635/667 nm fluorescence, artefact control for SMM compound annotation, primary screen (AID 1147); settings: higher = more signal;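 note: signal reflects streptavidin binding to arrayed compounds as a control protein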
Sequence of Streptavidin (Streptomyces avidinii) (P22629 whole entry, looked up): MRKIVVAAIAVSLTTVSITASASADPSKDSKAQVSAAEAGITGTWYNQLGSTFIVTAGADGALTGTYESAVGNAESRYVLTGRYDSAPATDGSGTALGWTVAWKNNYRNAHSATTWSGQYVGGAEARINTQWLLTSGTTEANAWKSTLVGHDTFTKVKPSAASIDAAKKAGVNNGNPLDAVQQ

[17] = probe aInhba binding on compound microarray – biochemical, small-molecule microarray, 635/667 nm fluorescence, primary screen (AID 1148); settings: higher = more signal;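 note: score merges 667nm spot fluorescence with signal-to-noise for antibody binding to printed compounds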
[18] = biological target: Torsin-1A (Homo sapiens) (UniProt O14656); assay: TOR1A wild-type binding on microarray – cell lysate, small-molecule microarray, lysate, 635/667 nm, primary screen (AID 1149); settings: COS7 hTOR1A-WT lysate, 635 nm fluorescence, higher = more signal
Sequence of Torsin-1A (Homo sapiens) (O14656 whole entry, looked up): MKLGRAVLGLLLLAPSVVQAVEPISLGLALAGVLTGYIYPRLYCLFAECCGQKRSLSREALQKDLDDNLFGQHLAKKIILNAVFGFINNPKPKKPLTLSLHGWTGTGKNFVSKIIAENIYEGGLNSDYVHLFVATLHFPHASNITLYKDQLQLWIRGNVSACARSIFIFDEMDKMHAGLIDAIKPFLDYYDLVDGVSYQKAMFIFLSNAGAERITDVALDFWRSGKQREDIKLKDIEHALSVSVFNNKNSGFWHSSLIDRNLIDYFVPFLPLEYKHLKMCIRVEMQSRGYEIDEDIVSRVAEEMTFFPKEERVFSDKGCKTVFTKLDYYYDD

[19] = biological target: Torsin-1A (Homo sapiens) (UniProt O14656); assay: torsin A mutant lysate binding on microarrays – cell lysate, small-molecule microarray, COS7 lysate, 635/667 nm fluorescence, primary screen (AID 1150); settings: COS7 hTOR1A mutant lysate, 635 nm fluorescence, higher = more signal;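 note: score pools 667 nm emission and signal to noise measuring lysate protein binding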
[20] = tested on: Sonic hedgehog protein (Shh); assay: Sonic hedgehog microarray binding compounds – biochemical, small-molecule microarray, 635/667 nm fluorescence, primary screen (AID 1151); settings: 635 nm fluorescence, higher = more signal;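 note: Shh protein binding to compounds spotted on small-molecule microarray slides; score combines spot fluorescence intensity with signal-to-noise across triplicate slides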

Cc1ccc(S[C@]2(C(=O)NCCN3CCOCC3)CC(=O)N(Cc3ccccc3C(F)(F)F)[C@@H]2c2ccc(CO)cc2I)cc1
composite z-score [1]: 0.771
composite z-score [2]: -0.0269
composite z-score [3]: 0.167
composite z-score [4]: -1.16
composite z-score [5]: -0.562
composite z-score [6]: -0.907
z-score [7]: -0.695
composite z-score [8]: -0.87
composite z-score [9]: -0.194
z-score [10]: 0.622 (inactive)
composite z-score [11]: 0.0381
z-score [12]: -0.984 (inactive)
z-score [13]: -0.487 (inactive)
z-score [14]: 0.299 (inactive)
z-score [15]: 4.04 (inactive)
composite z-score [16]: -1.49
composite z-score [17]: -0.157
composite z-score [18]: 0.174
composite z-score [19]: -0.38
composite z-score [20]: -0.245

Cc1ccc(S[C@]2(C(=O)NCC(C)C)CC(=O)N(Cc3ccccc3Cl)[C@@H]2c2ccc(CO)cc2I)cc1
composite z-score [1]: 0.231
composite z-score [2]: 0.132
composite z-score [3]: -0.47
composite z-score [4]: 0.137
composite z-score [5]: -0.142
composite z-score [6]: -0.131
z-score [7]: -0.204
composite z-score [8]: -0.7
composite z-score [9]: 0.231
z-score [10]: 0.272 (inactive)
composite z-score [11]: -0.296
z-score [12]: -0.521 (inactive)
z-score [13]: -0.505 (inactive)
z-score [14]: -0.904 (inactive)
z-score [15]: 0.442 (inactive)
composite z-score [16]: -0.942
composite z-score [17]: -0.176
composite z-score [18]: -0.276
composite z-score [19]: -0.682
composite z-score [20]: 0.196

O=C1O[C@@H](c2ccccc2)[C@@H](c2ccccc2)N2[C@@H](c3ccccc3OCCO)[C@]3(C(=O)Nc4ccc(C#CCCO)cc43)[C@@H](C(=O)Nc3nc4ccccc4s3)[C@H]12
composite z-score [1]: 2.3
composite z-score [2]: 1.21
composite z-score [3]: 0.487
composite z-score [4]: 0.956
composite z-score [5]: 1.33
composite z-score [6]: 0.737
z-score [7]: -2.04
composite z-score [8]: 1.55
composite z-score [9]: 1.23
z-score [10]: -0.778 (inactive)
composite z-score [11]: 0.559
z-score [12]: -0.975 (inactive)
z-score [13]: -0.562 (inactive)
z-score [14]: -0.671 (inactive)
z-score [15]: 0.308 (inactive)
composite z-score [16]: 1.39
composite z-score [17]: 0.269
composite z-score [18]: 0.515
composite z-score [19]: 0.585
composite z-score [20]: 1.36

COCCOC(=O)N1C(=O)[C@@]2(c3cc(C#CC4(O)CCCCCC4)ccc31)[C@H](C(N)=O)[C@H]1C(=O)O[C@H](c3ccccc3)[C@H](c3ccccc3)N1[C@@H]2c1ccccc1OCCO
composite z-score [1]: 1.84
composite z-score [2]: 1.22
composite z-score [3]: 0.988
composite z-score [4]: 0.662
composite z-score [5]: 1.17
composite z-score [6]: 1.56
z-score [7]: -0.994
composite z-score [8]: 0.569
composite z-score [9]: 0.26
z-score [10]: -0.806 (inactive)
composite z-score [11]: 0.507
z-score [12]: -6.12 (inactive)
z-score [13]: 0.533 (inactive)
z-score [14]: 0.0921 (inactive)
z-score [15]: 0.0643 (inactive)
composite z-score [16]: 0.143
composite z-score [17]: -0.522
composite z-score [18]: 0.329
composite z-score [19]: 0.445
composite z-score [20]: 1.34

COc1ccc([Si](C)(C)[C@@H]2[C@@H](CCO)O[C@]3(C(=O)N(Cc4cccc(N5C(=O)c6cccc7cccc5c67)c4)c4ccccc43)[C@H]2C)cc1
composite z-score [1]: 1.06
composite z-score [2]: 0.848
composite z-score [3]: -0.123
composite z-score [4]: 0.136
composite z-score [5]: 0.004
composite z-score [6]: -0.0148
z-score [7]: -0.43
composite z-score [8]: 0.626
composite z-score [9]: 0.0034
z-score [10]: -0.508 (inactive)
composite z-score [11]: -0.101
z-score [12]: -5.93 (inactive)
z-score [13]: 0.568 (inactive)
z-score [14]: 7.33 (inactive)
z-score [15]: -0.24 (inactive)
composite z-score [16]: -0.138
composite z-score [17]: -0.128
composite z-score [18]: -0.516
composite z-score [19]: -0.252
composite z-score [20]: 0.552

C=C(C(=O)CC[C@H](OC(C)=O)c1cccc(OCCO)c1)C(C)C
composite z-score [1]: -0.734
composite z-score [2]: -1.35
composite z-score [3]: -0.311
composite z-score [4]: -0.0681
composite z-score [5]: -0.791
composite z-score [6]: -0.883
z-score [7]: -0.6
composite z-score [8]: -0.638
composite z-score [9]: 0.335
z-score [10]: -0.0654 (inactive)
composite z-score [11]: -0.161
z-score [12]: -3.05 (inactive)
z-score [13]: -0.0576 (inactive)
z-score [14]: 0.798 (inactive)
z-score [15]: 1.04 (inactive)
composite z-score [16]: -0.608
composite z-score [17]: -0.0719
composite z-score [18]: -0.34
composite z-score [19]: -0.241
composite z-score [20]: 0.144

C=CCNC(=O)[C@@H]1[C@H]2C(=O)O[C@H](c3ccccc3)[C@H](c3ccccc3)N2[C@H](c2ccc(OCCO)cc2)[C@@]12C(=O)N(C(=O)OCCOC)c1ccc(C#CC3=CCCCC3)cc12
composite z-score [1]: 0.864
composite z-score [2]: 1.23
composite z-score [3]: 0.677
composite z-score [4]: 0.871
composite z-score [5]: 1.31
composite z-score [6]: 0.985
z-score [7]: -1.03
composite z-score [8]: 1.05
composite z-score [9]: 0.522
z-score [10]: -1.25 (inactive)
composite z-score [11]: 0.335
z-score [12]: -2.81 (inactive)
z-score [13]: 0.576 (inactive)
z-score [14]: 0.2 (inactive)
z-score [15]: 0.886 (inactive)
composite z-score [16]: 0.902
composite z-score [17]: 0.104
composite z-score [18]: 0.694
composite z-score [19]: 0.823
composite z-score [20]: 1.46

COCCOC(=O)N1C(=O)[C@@]2(c3cc(C#CC4=CCCCC4)ccc31)[C@H](C(=O)N1CCN(c3ncccn3)CC1)[C@H]1C(=O)O[C@H](c3ccccc3)[C@H](c3ccccc3)N1[C@@H]2c1ccc(O)cc1
composite z-score [1]: 1.26
composite z-score [2]: 1.19
composite z-score [3]: 0.778
composite z-score [4]: 0.804
composite z-score [5]: 1.21
composite z-score [6]: 0.29
z-score [7]: -1.05
composite z-score [8]: 0.819
composite z-score [9]: 1.11
z-score [10]: -0.94 (inactive)
composite z-score [11]: 0.282
z-score [12]: -1.17 (inactive)
z-score [13]: -0.13 (inactive)
z-score [14]: 0.761 (inactive)
z-score [15]: -0.0066 (inactive)
composite z-score [16]: 0.45
composite z-score [17]: -0.0736
composite z-score [18]: 0.714
composite z-score [19]: 0.296
composite z-score [20]: 1.5

[N-]=[N+]=Nc1ccccc1C[C@]1(C(=O)NCc2ccccc2)N=C(c2ccc(OCCCO)cc2)O[C@H]1c1ccccc1
composite z-score [1]: 1.93
composite z-score [2]: 1.24
composite z-score [3]: 0.0541
composite z-score [4]: 0.998
composite z-score [5]: 1.13
composite z-score [6]: 0.0124
z-score [7]: 0.482
composite z-score [8]: 0.0213
composite z-score [9]: 1.12
z-score [10]: -1.34 (inactive)
composite z-score [11]: 0.307
z-score [12]: -3.03 (inactive)
z-score [13]: -0.523 (inactive)
z-score [14]: -0.585 (inactive)
z-score [15]: 1.15 (inactive)
composite z-score [16]: 1.44
composite z-score [17]: 0.192
composite z-score [18]: 0.403
composite z-score [19]: 0.687
composite z-score [20]: -0.312

CCOC(=O)C1=CC[C@@H](c2ccccc2)N(S(=O)(=O)c2ccc(C)cc2)C1
composite z-score [1]: -0.416
composite z-score [2]: 0.968
composite z-score [3]: 0.478
composite z-score [4]: -0.364
composite z-score [5]: 0.736
composite z-score [6]: -0.103
z-score [7]: 0.747
composite z-score [8]: -0.34
composite z-score [9]: 0.564
z-score [10]: 0.731 (inactive)
composite z-score [11]: 0.0639
z-score [12]: -2.28 (inactive)
z-score [13]: 0.84 (inactive)
z-score [14]: 0.229 (inactive)
z-score [15]: 0.368 (inactive)
composite z-score [16]: 0.342
composite z-score [17]: 0.0633
composite z-score [18]: 0.303
composite z-score [19]: 0.17
composite z-score [20]: -0.474
